Bioassay records deposited in PubChem by National Center for Advancing Translational Sciences (NCATS).
Giardia kill – Small Molecules that selectively kill Giardia lamblia: qHTS | Giardia lamblia trophozoite viability | activity change, % at 7.66 µM, hits read low | hit rate 0.15% among 340,000; in the data active = activity change below about -80%; inconclusive = between about -30% and that limit;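 also: parasites exposed to compound for two days anaerobically before the ATP read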
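Giardia lamblia trophozoites (100 cells/well) were incubated with compounds for 48 h at 37 deg C under anaerobic conditions. Viability was read as ATP content by one-step luminescence after 15-30 min at room temperature.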
IL1B secr inh – qHTS for Inhibitors of Inflammasome Signaling: IL-1-beta AlphaLISA Primary Screen | THP-1 LPS/ATP IL-1B secretion, AlphaLISA, 16 h; stronger effect = lower value | activity change, % at 57.5 µM | hit rate 4.7% among 360,000 | AID 743279, 2014; in the data active = activity change below about -50%; inconclusive = mostly about -30% to -49%
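Secreted IL-1B measured by AlphaLISA bead assay after 16 h compound exposure of THP-1 cells; compounds (final up to 57.5 uM) added 1 h before LPS (250 ng/mL) and ATP (1.25 mM) stimulation; lower signal means less secretion.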
TDP1 cell noCPT – qHTS for Inhibitors of human tyrosyl-DNA phosphodiesterase 1 (TDP1): qHTS in cells in absence of CPT | hit rate 15% among 420,000 | Potency, µM (highest dose often 46.2 µM), usual class: inhibitors | DT40 Tdp1-/- hTDP1 cells, no CPT, ATP luminescence, 48 h; also: nearly all actives have a fitted effect of over 55% in size
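Growth of hTDP1-complemented DT40 Tdp1-knockout cells is measured by ATP luminescence after at least 48 hr compound exposure at 37 °C, with DMSO substituting for the 20 nM CPT used in the parallel screen.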
ELG1 DNA repair – qHTS screen for small molecules that inhibit ELG1-dependent DNA repair in human embryonic kidney (HEK293T) cells expressing luciferase-tagged ELG1; HEK293T ELG1-luciferase reporter, luminescence, 16 h; DNA damage induced by 5-fluorouridine; Potency, µM (titrated, usually from 46.1 µM), hits mostly inhibitors; hit rate 2.3% among 330,000; also: nearly all actives have a fitted effect of over 55% in size
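HEK293T cells expressing luciferase-tagged ELG1 (2,000/well) received 5-Fluorouridine plus compound or DMSO for 16 hr at 37 °C. Luciferase was read by ONE-Glo luminescence after 30 min at room temperature.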
DT40 TDP1 CPT – qHTS for Inhibitors of human tyrosyl-DNA phosphodiesterase 1 (TDP1): qHTS in cells in presence of CPT; chicken DT40 Tdp1-/-;hTDP1 cells + 20 nM CPT, ATP luminescence, 48 h; Potency, µM (top dose mostly 46.2 µM), most hits filed as inhibitors; hit rate 12% among 420,000; also: nearly all actives have a fitted effect of over 55% in size
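Chicken DT40 Tdp1-/- cells stably complemented with human TDP1 were seeded at 400 cells/well in medium containing 20 nM camptothecin, exposed to pin-transferred compounds, and grown at 37 °C for at least 48 hr. Viability was read as ATP luminescence.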
TDP1 block – qHTS Assay for Inhibitors of Tyrosyl-DNA Phosphodiesterase (TDP1). Tyrosyl-DNA phosphodiesterase 1 (Homo sapiens), Q9NUW8. Potency, µM (series often up to 130 µM), hits mostly inhibitors. AID 485290, 2010. hit rate 0.28% among 350,000. recombinant TDP1, AlphaScreen DNA substrate cleavage; also: nearly all actives have a fitted effect of over 40% in size
Target sequence (Q9NUW8 whole entry, looked up): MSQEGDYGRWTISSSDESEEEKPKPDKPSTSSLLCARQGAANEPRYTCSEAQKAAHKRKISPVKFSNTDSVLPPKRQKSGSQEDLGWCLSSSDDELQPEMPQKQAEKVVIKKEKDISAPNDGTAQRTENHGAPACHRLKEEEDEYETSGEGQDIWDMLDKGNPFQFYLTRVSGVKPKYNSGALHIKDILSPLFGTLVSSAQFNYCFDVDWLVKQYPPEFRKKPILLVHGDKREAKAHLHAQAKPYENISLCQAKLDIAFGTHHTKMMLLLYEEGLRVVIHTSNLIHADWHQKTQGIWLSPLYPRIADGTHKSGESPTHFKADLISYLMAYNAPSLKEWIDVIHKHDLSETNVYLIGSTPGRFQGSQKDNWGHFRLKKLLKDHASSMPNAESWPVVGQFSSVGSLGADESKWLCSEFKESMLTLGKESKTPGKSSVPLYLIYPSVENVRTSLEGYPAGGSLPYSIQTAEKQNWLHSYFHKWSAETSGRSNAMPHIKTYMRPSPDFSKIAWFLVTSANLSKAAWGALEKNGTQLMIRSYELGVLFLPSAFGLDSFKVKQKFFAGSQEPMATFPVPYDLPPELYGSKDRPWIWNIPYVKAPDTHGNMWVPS
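Recombinant human Tdp1 (E. coli-expressed, 1 nM final) preincubated with compounds 15 min at room temperature, then 5'-biotin/3'-phosphotyrosine-FITC DNA substrate (15 nM final) added for 5 min. AlphaScreen beads (10 ug/ml final) added 10 min; cleavage lowers signal.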
Hits are given with their value; i = inactive; ? = inconclusive; nt = no result given; [ ] = dose if it differs, or a comment. An excerpt weighted towards active compounds, which were near 19% of everything screened. Unless noted, calls follow the shape of the dose curve; as a rule, active = well fitted curve in the direction sought with a large enough effect; inconclusive = small, poorly fitted or top-dose-only effect, or another doubt; inactive = no such curve, though single readings can be large; an effect the other way counts as inactive or inconclusive.

SMILES	Giardia kill	IL1B secr inh	TDP1 cell noCPT	ELG1 DNA repair	DT40 TDP1 CPT	TDP1 block
C/C(=N\Nc1ccc(S(=O)(=O)N2CCCCC2)cn1)c1ccc(O)cc1	i	i	15µM	?	?	i
CCCCNC(=O)c1cccc(NC(=O)c2nsc3ccccc23)c1	nt	nt	?	nt	?	i
CSc1ccc(NS(=O)(=O)c2ccc(-n3cnnn3)cc2)cc1	i	i	20.6µM	i	?	i
CN1CCN(c2ccc(CNS(=O)(=O)c3ccc(Cl)cc3)cc2)CC1	i	i	11.6µM	i	?	i
CC(C)Oc1ccc(CNC(=O)c2cnc3sc(N4CCCCCC4)nn3c2=O)cc1	nt	nt	i	nt	i	i
Cn1c(=O)c2c(nc(SCCN3CCCCC3)n2C)n(C)c1=O	i	i	i	i	i	i
Cc1ccc(C(C)(C)C)cc1S(=O)(=O)N1CC(=O)Nc2ccccc21	i	-100	?	i	i	i[0.0935 µM]
COc1ccc(NC(=O)C(C)n2nnc3sc(-c4ccccc4)cc3c2=O)cc1Cl (stereo not given)	nt	nt	6.51µM	nt	13µM	i
Cc1cc(F)ccc1S(=O)(=O)NCC(c1cccnc1)N1CCc2ccccc21 (stereo not given)	i	i	16.4µM	?	?	i
COc1ccc(NC(=O)c2ccc(S(=O)(=O)N3CC(C)CC(C)C3)cc2)cc1S(N)(=O)=O (stereo not given)	i	i	?	i	i	i
Cc1cc(C)nc(NN2C(=O)/C(=C/c3ccccc3)SC2=S)n1	i	i	?	i	i	i
Cc1c(C(=O)NCC2CC2)sc2ncnc(NCCN3CCCCC3)c12	nt	nt	i	nt	i	nt
CCN(CC)CCOc1c(Br)ccc2c1sc1nc3n(c(=O)c12)CCC3	i	-64	21µM	i	?	nt
CCC(C)NC(=O)c1sc2nc(C)c(C(=O)Nc3ccc(C)cc3C)c(-c3ccccc3Cl)c2c1N (stereo not given)	nt	nt	?	nt	14.6µM	i
COc1ccc(C)cc1S(=O)(=O)N(CC(=O)Nc1ccc2c(c1)OCCO2)Cc1ccccc1	i	i	?	18µM	10µM	i
Cc1ccc(C)c(N2CN(CCC3=CCCCC3)CNC2=S)c1	i	?	20.6µM	i	?	i
Cc1cccc(CN2C(=O)c3ccccc3Sc3ccc(C(=O)NC4CCCCC4)cc32)c1	nt	nt	?	nt	i	i
CN1CCCC(CN(C)C(=O)c2cnn(-c3nccc(-c4ccccc4C(F)(F)F)n3)c2C2CC2)C1 (stereo not given)	nt	nt	i	nt	i[9.04 µM]	nt
OCCCN=c1cc(-c2ccccc2)oc2ccc(Cl)cc12	i	-102.3	18.4µM	?	?	i
CC(=O)c1c(C)[nH]c(C(=O)OCc2nnc(-c3ccccc3)o2)c1C	i	i	13µM	?	?	i
COc1ccc(CNC(=O)c2cc(Nc3ccccc3C)nc3ccccc23)cc1	nt	nt	?	nt	?	i
CCN(CC)C1Oc2cc3c(cc2C(c2cc(OC)c(OC)c(OC)c2)C1C)OCO3 (stereo not given)	?	i	1.16µM	nt	2.31µM	nt
COc1ccc(/C=C/C(=O)Nc2ccc(C)c(S(=O)(=O)N3CCOCC3)c2)cc1	i	i	18.4µM	20.6µM	?	i
O=C1NC(=S)SC1=Cc1ccc(F)cc1	i	i	?	nt	?	nt
Cc1nc(N)sc1C(=O)N/N=C/c1ccccc1[N+](=O)[O-]	nt	nt	nt	?	nt	i
SMILES	Giardia kill	IL1B secr inh	TDP1 cell noCPT	ELG1 DNA repair	DT40 TDP1 CPT	TDP1 block
COc1cc(OC)c(OC)cc1/C=C1\SC(N2CCCCC2)=NC1=O	i	i	?	?	i	nt
COc1ccccc1NC(=O)CCCOc1cc(=O)n(C)c2ccccc12	nt	nt	21µM	nt	?	i
c1coc(CNc2nc(NCc3ccco3)c3ccccc3n2)c1	nt	nt	13µM	nt	11µM	nt
Cc1[nH]n(-c2ccccc2)c(=O)c1/C=N/NC(=O)c1ccccc1F	i	i	5.2µM	2.3µM	6.5µM	nt
Cc1cc2c(cc1C)NC(CC(=O)Nc1cccc(Cl)c1)C(=O)N2 (stereo not given)	nt	nt	?	nt	16µM	i[12.3 µM]
O=C(C1CCN(c2ncnc3c2nc2n3CCCCC2)CC1)N1CCN(c2ccc(F)cc2)CC1	i	i	11.6µM	7.3µM	?	i
O=C(NC(c1ccc(-c2ccccc2)cc1)c1cnccn1)C1CCN(Cc2ccc(Oc3ccccc3)cc2)CC1 (stereo not given)	nt	-52	?	nt	?	nt
CN(C)S(=O)(=O)c1cccc(NC(=O)c2cncc(Br)c2)c1	i	i	?	i	?	i
Cc1nc(-c2ccccc2)nc2sc(C(=O)c3ccc(F)cc3)c(N)c12	i	i	?	i	?	i
CN(C(=O)COC(=O)CNC(=O)C12CC3CC(CC(C3)C1)C2)C1CCS(=O)(=O)C1 (stereo not given)	i	i	i	i	i	i
Cc1ccc(Oc2ccccc2NC(=O)CSCC(=O)Nc2cc(C)on2)cc1	i	i	10µM	i	8.2µM	i[0.505 µM]
CCCCCCCCN=C(N)c1ccc(C(=O)OCC2CCCCC2)cc1	nt	nt	nt	nt	nt	i
O=C(Cc1c(Cl)cccc1Cl)N1CCN(S(=O)(=O)c2cccs2)CC1	i	i	?	i	21µM	i
CCN(CC)c1cccc(OC(=O)c2cccnc2Cl)c1	i	i	i	i	i	i
CCCCC(=O)Nc1ncc([N+](=O)[O-])s1	-90.3	i	i	i	i	i
C=CCOc1ccc(/C=N/Nc2ccccn2)cc1OC	i	i	26µM	?	i	i
NC(N)=N/N=C/c1cc([N+](=O)[O-])ccc1O	i	i	i	i	i	i
COc1ccc(Cn2nc(C)n(N(C)c3ncc(C(F)(F)F)cc3Cl)c2=O)cc1	i	i	9.2µM	i	16µM	i
COc1ccc(F)cc1CN1CCN(C(=O)c2ccc(S(=O)(=O)N3CCCCCC3)cc2)CC1	i	i	?	nt	?	nt
O=C(Nc1cccc2ncccc12)C12CC3CC(CC(C3)C1)C2	i	i	?	i	i	i
COc1ccc(-c2c(C#N)c(SCc3c(C)noc3C)nc3c2C(=O)CC(C)(C)C3)cc1	i	i	i	i	i	i
COc1ccc(NC(=O)c2sc3nc4c(cc3c2N)CN(Cc2ccccc2)CC4)c(OC)c1	i	nt	?	nt	?	i
COCc1c(C(=O)Nc2cccc(S(=O)(=O)N3CCCCC3)c2)oc2ccccc12	i	i	?	?	?	i
CCOC(=O)c1cccc(NC(=O)c2cc3cc4ccc(C)cc4nc3s2)c1	nt	nt	15µM	nt	15µM	i
Cc1[nH]c2c(F)cccc2c1CC(=O)NCCN1Cc2ccccc2OC(C)C1 (stereo not given)	nt	nt	i	nt	i[9.04 µM]	nt
CCOc1ccc(N2CCCn3c2nc2c3c(=O)n(CCc3ccccc3)c(=O)n2C)cc1	nt	nt	nt	i	nt	i
